From PubChem BioAssay
FECH inh – blocks human mitochondrial ferrochelatase activity | P22830 | purified FECH, Ni-mesoporphyrin absorbance 550 nm | calls only at 10 µM (by protocol) | 20,000 compounds, 3.3% hits;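 active means enzyme reaction rate more than 3 SD below the solvent-only control wells on the same plate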;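 further: lower slope than DMSO wells means FECH inhibition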
Target sequence (P22830 whole entry, looked up): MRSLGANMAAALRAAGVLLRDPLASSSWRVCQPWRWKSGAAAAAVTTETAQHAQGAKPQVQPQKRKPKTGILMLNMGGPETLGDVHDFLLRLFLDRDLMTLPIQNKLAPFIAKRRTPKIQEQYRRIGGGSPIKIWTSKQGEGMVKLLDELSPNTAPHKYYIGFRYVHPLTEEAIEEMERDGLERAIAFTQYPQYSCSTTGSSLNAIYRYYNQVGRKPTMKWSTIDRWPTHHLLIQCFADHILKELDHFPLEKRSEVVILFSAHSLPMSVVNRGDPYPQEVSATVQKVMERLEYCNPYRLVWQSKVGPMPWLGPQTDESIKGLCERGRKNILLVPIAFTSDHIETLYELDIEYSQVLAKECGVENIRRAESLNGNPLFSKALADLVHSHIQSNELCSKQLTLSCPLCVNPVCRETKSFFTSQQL
* marks the source's active call; other numbers are inactive results; i = inactive; + = active, no number. This excerpt belongs to a sample that is enriched for hits.

SMILES	FECH inh
CCOc1ccc(-c2nc(CSc3nc(-c4ccc(OC)cc4)cc(=O)[nH]3)c(C)o2)cc1	i
Cc1cccc(C(=O)N(Cc2nc3nc(C)cc(C)n3n2)c2ccccc2)c1	+
Cc1cccc(C(=O)N(Cc2nc3nc(C)c(Cl)c(C)n3n2)c2ccccc2)c1	i
CCC(=O)Nc1ccccc1-c1nnc(SCC(=O)Nc2ccc(C)cc2C)[nH]c1=O	i
CCn1c(=O)sc2cc(N(S(C)(=O)=O)S(C)(=O)=O)ccc21	i
CCc1cc(Sc2ccccc2NC(=O)Cc2ccc(OC)cc2)n2nc(C)nc2n1	+
CC(CN1Cc2ncccc2C1=O)(c1ccccc1)c1ccccc1	i
Cc1ccc(CC2(NC(=O)c3cccc(-n4cnnc4)n3)CC2)cc1	i
O=C(Cc1c[nH]c2ccccc12)NCCn1c(C(F)(F)F)nc2cccnc21	i
Cc1n[nH]c(C)c1Cc1n[nH]c(=O)n1[C@H](C)c1ccc(F)cc1	i
Cc1cccc(N(Cc2nc3nc(C)cc(C)n3n2)C(=O)C(C)C)c1	+
CCCC(=O)Nc1nc2n(n1)C(c1c(F)cccc1Cl)C=C(c1ccc(C)cc1)N2 (stereo not drawn)	i
CCOc1ccc(NS(=O)(=O)c2cc(N3C(=O)CCS3(=O)=O)ccc2C)cc1	i
CCc1nc2nc(C)c(NC(=O)Nc3ccc(F)c(Cl)c3)c(=O)n2[nH]1	i
O=c1cc(CN2CCCC2)nc2nc(NCc3ccc(Cl)cc3)[nH]n12	i
Cc1ccc(NC(=O)C2CCCCC2)cc1OCc1cc(=O)n2cccc(C)c2n1	+
CCN1CCN(C(=O)C(=O)NCc2n[nH]c(=O)c3ccccc23)CC1	i
CC(C)OCCCNc1nc(Nc2ccc(Cl)cc2)c2cnn(-c3ccccc3)c2n1	+
Cc1ccc(CNC(=O)c2nc3ccccc3n(C)c2=O)cc1	+
CCOc1ccc(N(Cc2nc3nc(C)cc(C)n3n2)C(=O)c2cccc(Cl)c2)cc1	i
CN1CC2(CCN(Cc3cccc(O)c3)CC2)CC1C(=O)O (stereo not drawn)	i
COc1ccc(CNC(=O)C2CCCN2c2nnc(N3CCCC3=O)s2)c(OC)c1 (stereo not drawn)	+
Cc1cc(C)cc(-n2c(CN3CCN(S(=O)(=O)c4ccc(C(C)(C)C)cc4)CC3)nc3cccnc32)c1	i
Cc1cc(C)c(S(=O)(=O)NCCn2c(CCc3ccccc3)nc3cccnc32)c(C)c1	i
CCc1nc(C)sc1CNC(=O)c1sccc1NC(C)=O	i
SMILES	FECH inh
Cc1cc(Cl)ccc1S(=O)(=O)NCCCn1c(C(F)(F)F)nc2cccnc21	i
O=c1cc(CNc2cccc(C(F)(F)F)c2)nc2nc(NCc3ccccc3)[nH]n12	i
Cc1cc(C)c(CN2CCN(Cc3ccccc3C)S2(=O)=O)c(C)c1	i
O=c1c(Nc2ccc(F)cc2Cl)c(-c2ccc3c(c2)CCCC3)c1=O	+
Cc1cccc(N(Cc2nc3nc(C)cc(C)n3n2)C(=O)CCc2ccccc2)c1	i
Cc1ccc(-c2ncc3c(=O)n(Cc4ccccn4)c(=O)n(C)c3n2)cc1	i
COc1ccc(CNc2nc3nc(CNc4ccc(OC)cc4)cc(=O)n3[nH]2)cc1	i
CCc1cccc(C)c1NC(=O)CN1CCCN(Cc2cccc(C)c2)S1(=O)=O	+
O=c1cc(CNc2ccc(Br)cc2)nc2nc(NCc3ccc(F)cc3)[nH]n12	i
C/C(=C\c1ccco1)CN(Cc1nccn1C)C1CC1	i
O=c1cc(CNc2ccc(Cl)cc2)nc2nc(NCc3ccc(F)cc3)[nH]n12	i
CCCc1c(C)nc2ncnn2c1Sc1ccc(NC(=O)c2cccc(Cl)c2)cc1	+
CCc1cccc(C)c1NC(=O)CN1CCN(Cc2ccccc2C)S1(=O)=O	i
O=C(CC1CCN(S(=O)(=O)c2ccccc2)CC1)NCc1ccccn1	i
NS(=O)(=O)c1ccccc1NC(=O)NCc1ccc(F)cc1	+
Cc1cnn(CCC(=O)N2CCNCC2C(=O)NCc2cccnc2)c1 (stereo not drawn)	i
Cc1cccc(-c2ncc(C3CC(=O)Nc4c3c(C)nn4C(C)C)cn2)c1 (stereo not drawn)	i
O=C(CN1CCCN(Cc2cccc(F)c2)S1(=O)=O)Nc1ccccc1	i
Cc1ncc(-c2c(-c3ccccc3)ncn2CCCOc2cccnc2)[nH]1	i
CCn1c(C(=O)N2CCCC(C(=O)NCCc3ccc(S(N)(=O)=O)cc3)C2)cc2sccc21 (stereo not drawn)	i
COc1ccc(C2C=C(c3ccccc3)Nc3nc(NC(=O)c4ccccc4)nn32)cc1 (stereo not drawn)	i
O=C(CN1CCCN(Cc2ccccc2)S1(=O)=O)Nc1cccc(Cl)c1	i
CCCn1cnc2nc(CSc3ccccc3NC(=O)c3cccc(Br)c3)cc(=O)n21	+
Cc1cccc2[nH]c(CCN(C)C(=O)c3cccc(C4CCNC4)c3)nc12 (stereo not drawn)	i
CCc1ccccc1NC(=O)C1CCCN1S(=O)(=O)c1cc(C(=O)OC)n(C)c1 (stereo not drawn)	i
